The values that follow come from PubChem BioAssay (EPA / NIEHS).

Assay [1] deals with human Peroxisome Proliferator-activated Receptor alpha (PPARa), PPARA (gene 5465) (UniProt Q07869). As to the kind of experiment: ATG_PPARa_TRANS: Attagene TRANS-FACTORIAL HepG2 Assay for human Peroxisome Proliferator-activated Receptor alpha (PPARa) (AID 2283001).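 As to AC50: potency for gain of reporter signal over DMSO so agonist or activator.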 In outline:
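Exposure: 24 h, transiently transfected HepG2 cells. Endpoint: GAL4-UAS reporter mRNA, RT-PCR with capillary electrophoresis fluorescence. Baseline: DMSO; increases fitted.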

The target in assay [2] is Peroxisome proliferator-activated receptor gamma (Homo sapiens) (UniProt P37231). As to the kind of experiment: ATG_PPARg_TRANS: Attagene TRANS-FACTORIAL HepG2 Assay for human Peroxisome Proliferator-activated Receptor-gamma (PPARg) (AID 2283007). In outline: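 Gain-of-signal endpoint relative to DMSO, derived from reporter mRNA levels quantified by RT-PCR and capillary electrophoresis. Cells were HepG2 transiently expressing a chimeric NR-Gal4 construct with GAL4-UAS reporters, exposed to chemicals for 24 h.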
Peroxisome proliferator-activated receptor gamma (Homo sapiens), sequence (P37231 whole entry, looked up, the tested form may be a part): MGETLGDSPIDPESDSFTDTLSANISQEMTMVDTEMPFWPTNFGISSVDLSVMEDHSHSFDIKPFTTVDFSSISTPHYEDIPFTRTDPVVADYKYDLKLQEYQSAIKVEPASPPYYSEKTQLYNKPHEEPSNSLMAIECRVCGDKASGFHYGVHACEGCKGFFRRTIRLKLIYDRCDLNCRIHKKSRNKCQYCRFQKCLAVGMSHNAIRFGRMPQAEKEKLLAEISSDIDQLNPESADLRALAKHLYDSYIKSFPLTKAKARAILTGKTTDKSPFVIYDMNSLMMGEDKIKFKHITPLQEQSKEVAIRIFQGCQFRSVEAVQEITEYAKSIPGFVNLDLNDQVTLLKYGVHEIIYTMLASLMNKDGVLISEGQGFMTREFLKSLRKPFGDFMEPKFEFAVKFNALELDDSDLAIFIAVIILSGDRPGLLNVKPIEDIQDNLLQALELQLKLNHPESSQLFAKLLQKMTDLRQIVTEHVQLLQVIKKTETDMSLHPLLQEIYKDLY

Assay [3] deals with Nuclear receptor subfamily 1 group I member 2 (Homo sapiens) (UniProt O75469). As to the kind of experiment: ATG_PXR_TRANS: Attagene TRANS-FACTORIAL HepG2 Assay for human Pregnane X Receptor (PXR) (AID 2283008). A digest of the protocol:
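Transient HepG2 transfectants carrying multiplexed reporter transcription units; PXR activity read through a Gal4 chimera. 24 h exposure. RT-PCR/CE fluorescence; upward curve fit referenced to DMSO.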

In assay [4] the target is human RAR-related Orphan Receptor gamma (RORg), RORC (gene 6097) (UniProt P51449). The assay can be described thus: ATG_RORg_TRANS: Attagene TRANS-FACTORIAL HepG2 Assay for human RAR-related Orphan Receptor gamma (RORg) (AID 2283011). In outline:
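Transient MRTU transfection of HepG2 (TRANS format, exogenous NR-Gal4 chimera). 24 h dosing. Total RNA → oligo(dT) RT → PCR → 6-FAM labelling → HpaI cut → CE. Gain vs DMSO.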

Assay [5] addresses Retinoic acid receptor RXR-alpha (Homo sapiens) (UniProt P19793). As to the kind of experiment: ATG_RXRa_TRANS: Attagene TRANS-FACTORIAL HepG2 Assay for human Retinoid X Receptor alpha (RXRa) (AID 2283012). In outline: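 Chimeric NR-GAL4 trans-activation in HepG2, 24 h treatment; reporter transcripts quantified by fluorescence on capillary electrophoresis, analysed for upward change from DMSO.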

Assay [6] deals with human Retinoid X Receptor beta (RXRb), RXRB (gene 6257) (UniProt P28702). As to the kind of experiment: ATG_RXRb_TRANS: Attagene TRANS-FACTORIAL HepG2 Assay for human Retinoid X Receptor beta (RXRb) (AID 2283013). In outline: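 After a 24 h incubation with test chemical, transfected HepG2 cells carrying NR-Gal4 fusions and GAL4-UAS reporter transcription units yield RNA whose reporter cDNA is FAM-labelled, HpaI-cut and sized by capillary electrophoresis; increases over DMSO are scored.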
human Retinoid X Receptor beta (RXRb), RXRB (gene 6257), sequence (P28702 whole entry, looked up, the tested form may be a part): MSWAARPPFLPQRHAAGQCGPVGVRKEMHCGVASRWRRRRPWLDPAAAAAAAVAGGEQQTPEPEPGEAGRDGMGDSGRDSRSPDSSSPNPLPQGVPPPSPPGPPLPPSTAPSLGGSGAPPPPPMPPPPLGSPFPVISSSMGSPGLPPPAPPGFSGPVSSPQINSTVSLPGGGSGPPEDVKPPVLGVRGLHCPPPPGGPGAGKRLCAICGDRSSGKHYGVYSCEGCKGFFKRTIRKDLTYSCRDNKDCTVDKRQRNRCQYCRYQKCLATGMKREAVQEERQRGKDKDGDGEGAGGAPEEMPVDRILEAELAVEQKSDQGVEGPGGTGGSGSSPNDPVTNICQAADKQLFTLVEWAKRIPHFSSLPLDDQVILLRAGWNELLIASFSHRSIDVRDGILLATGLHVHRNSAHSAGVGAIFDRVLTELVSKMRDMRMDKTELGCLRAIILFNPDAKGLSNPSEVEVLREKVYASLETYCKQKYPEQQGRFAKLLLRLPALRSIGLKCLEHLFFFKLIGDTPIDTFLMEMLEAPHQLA

Assay [7] concerns the target human Thyroid Receptor alpha (THRa1), THRA (gene 7067) (UniProt P10827). The assay can be described thus: ATG_THRa1_TRANS: Attagene TRANS-FACTORIAL HepG2 Assay for human Thyroid Receptor alpha (THRa1) (AID 2283014). A digest of the protocol:
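Transient HepG2 transfection, NR-Gal4 chimera driving GAL4-UAS reporters; 24 h compound exposure; total RNA, oligo(dT) RT, PCR, fluorescent primer extension, capillary electrophoresis. Upward direction vs DMSO control.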

Assay [8] concerns the target human Peroxisome Proliferator-activated Receptor delta (PPARd), PPARD (gene 5467) (UniProt Q03181). The assay can be described thus: ATG_PPARd_TRANS: Attagene TRANS-FACTORIAL HepG2 Assay for human Peroxisome Proliferator-activated Receptor delta (PPARd) (AID 2283002). A digest of the protocol: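 Multiplexed trans-activation format: HepG2 liver cells expressing exogenous NR-Gal4 chimeras and GAL4-UAS reporters were exposed for 24 h. Reporter mRNA was detected by RT-PCR with capillary electrophoresis fluorescence; activity fitted as gain of signal relative to DMSO.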

Assay [9] has as its target human RAR-related Orphan Receptor beta (RORb), RORB (gene 6096) (UniProt Q92753). As to the kind of experiment: ATG_RORb_TRANS: Attagene TRANS-FACTORIAL HepG2 Assay for human RAR-related Orphan Receptor beta (RORb) (AID 2283010). A digest of the protocol: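 Multiplexed transcription-factor reporter assay: HepG2 cells transiently carrying NR-Gal4/GAL4-UAS constructs, 24 h treatment, mRNA quantified by RT-PCR plus capillary electrophoresis fluorescence; activity scored as induction over DMSO.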

In assay [10] the target is human Retinoic Acid Receptor gamma (RARg), RARG (gene 5916) (UniProt P13631). As to the kind of experiment: ATG_RARg_TRANS: Attagene TRANS-FACTORIAL HepG2 Assay for human Retinoic Acid Receptor gamma (RARg) (AID 2283009). In outline:
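Gain-of-signal relative to DMSO is reported from fluorescent capillary electrophoresis of RT-PCR reporter products. These came from HepG2 cells expressing transfected RARg-GAL4 chimeras with UAS reporters, harvested 24 h after dosing.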

The target of assay [11] is human Retinoic Acid Receptor beta (RARb), RARB (gene 5915) (UniProt P10826). The assay can be described thus: ATG_RARb_TRANS: Attagene TRANS-FACTORIAL HepG2 Assay for human Retinoic Acid Receptor beta (AID 2283004). A digest of the protocol: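 Readout is reporter mRNA induction: RNA reverse-transcribed, PCR-amplified, FAM-labelled, HpaI-cut and resolved by capillary electrophoresis. Transiently transfected HepG2 cells carrying exogenous NR–Gal4 chimeras were dosed for 24 h; activity fitted upward relative to DMSO.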

For assay [12], the target named is Retinoic acid receptor alpha (Homo sapiens) (UniProt P10276). The assay can be described thus: ATG_RARa_TRANS: Attagene TRANS-FACTORIAL HepG2 Assay for human Retinoic Acid Receptor alpha (RARa) (AID 2283005). A digest of the protocol: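 HepG2 cells transiently transfected with multiple reporter units expressing chimeric RARα-GAL4 fusion, with GAL4-UAS-driven reporters. After 24 h compound exposure, reporter mRNA induction quantified by RT-PCR and capillary electrophoresis with fluorescent labeling; gain-of-signal fitted relative to DMSO control.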

Results filed as inconclusive are left out. Active and inactive are the calls of the source. The calls were made as follows: active = hit-call score of the fitted dose curve at least 0.9, where 1 is the maximum; inconclusive = response in the unintended direction; inactive = score below 0.9.

human Peroxisome Proliferator-activated Receptor alpha (PPARa), PPARA (gene 5465), sequence (Q07869 whole entry, looked up, the tested form may be a part): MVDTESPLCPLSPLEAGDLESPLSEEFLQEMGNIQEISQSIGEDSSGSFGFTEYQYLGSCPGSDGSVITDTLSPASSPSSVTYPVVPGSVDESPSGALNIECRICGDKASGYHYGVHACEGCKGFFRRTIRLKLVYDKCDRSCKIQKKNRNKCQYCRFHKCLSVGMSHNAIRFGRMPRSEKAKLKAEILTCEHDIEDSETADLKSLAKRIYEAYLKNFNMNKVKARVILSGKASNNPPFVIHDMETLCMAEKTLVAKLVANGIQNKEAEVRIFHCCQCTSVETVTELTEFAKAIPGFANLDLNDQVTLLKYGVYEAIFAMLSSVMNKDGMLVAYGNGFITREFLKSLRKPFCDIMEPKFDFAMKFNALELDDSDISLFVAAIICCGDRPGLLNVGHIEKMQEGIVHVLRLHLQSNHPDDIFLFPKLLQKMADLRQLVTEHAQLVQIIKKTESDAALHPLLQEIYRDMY
Retinoic acid receptor RXR-alpha (Homo sapiens), sequence (P19793 whole entry, looked up, the tested form may be a part): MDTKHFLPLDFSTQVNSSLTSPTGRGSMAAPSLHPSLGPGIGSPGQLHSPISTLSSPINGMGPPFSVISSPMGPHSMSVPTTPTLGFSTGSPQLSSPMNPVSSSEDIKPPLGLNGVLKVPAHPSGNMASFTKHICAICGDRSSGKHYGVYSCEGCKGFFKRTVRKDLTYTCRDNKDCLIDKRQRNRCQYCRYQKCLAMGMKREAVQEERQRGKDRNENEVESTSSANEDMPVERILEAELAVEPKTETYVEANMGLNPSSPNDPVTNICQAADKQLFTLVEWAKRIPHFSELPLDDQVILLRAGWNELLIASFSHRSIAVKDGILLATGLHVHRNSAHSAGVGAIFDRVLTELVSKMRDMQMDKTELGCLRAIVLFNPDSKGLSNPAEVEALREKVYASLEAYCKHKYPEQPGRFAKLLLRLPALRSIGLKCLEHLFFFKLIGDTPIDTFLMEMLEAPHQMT
human Peroxisome Proliferator-activated Receptor delta (PPARd), PPARD (gene 5467), sequence (Q03181 whole entry, looked up, the tested form may be a part): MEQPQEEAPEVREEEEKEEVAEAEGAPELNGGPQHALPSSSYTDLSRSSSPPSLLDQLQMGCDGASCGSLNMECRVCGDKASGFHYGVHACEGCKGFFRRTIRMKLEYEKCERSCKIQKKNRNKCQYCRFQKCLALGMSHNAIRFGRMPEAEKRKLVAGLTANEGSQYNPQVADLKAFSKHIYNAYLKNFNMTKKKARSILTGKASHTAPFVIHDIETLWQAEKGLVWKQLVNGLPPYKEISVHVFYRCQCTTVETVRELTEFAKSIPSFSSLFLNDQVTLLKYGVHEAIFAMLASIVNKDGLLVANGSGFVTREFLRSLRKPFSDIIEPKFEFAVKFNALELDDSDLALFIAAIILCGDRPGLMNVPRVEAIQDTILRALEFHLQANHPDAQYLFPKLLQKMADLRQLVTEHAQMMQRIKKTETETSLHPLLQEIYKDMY
Nuclear receptor subfamily 1 group I member 2 (Homo sapiens), sequence (O75469 whole entry, looked up, the tested form may be a part): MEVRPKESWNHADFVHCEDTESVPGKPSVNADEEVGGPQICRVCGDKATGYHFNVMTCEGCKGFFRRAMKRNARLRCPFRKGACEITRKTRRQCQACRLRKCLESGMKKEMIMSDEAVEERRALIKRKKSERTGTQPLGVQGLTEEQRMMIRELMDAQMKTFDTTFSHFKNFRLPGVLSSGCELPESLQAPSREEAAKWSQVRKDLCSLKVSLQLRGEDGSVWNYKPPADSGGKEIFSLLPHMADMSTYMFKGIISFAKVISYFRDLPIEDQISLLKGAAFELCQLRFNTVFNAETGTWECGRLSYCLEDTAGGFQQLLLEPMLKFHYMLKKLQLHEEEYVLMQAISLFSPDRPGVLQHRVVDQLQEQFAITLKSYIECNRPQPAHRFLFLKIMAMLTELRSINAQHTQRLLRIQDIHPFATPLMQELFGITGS
human Thyroid Receptor alpha (THRa1), THRA (gene 7067), sequence (P10827 whole entry, looked up, the tested form may be a part): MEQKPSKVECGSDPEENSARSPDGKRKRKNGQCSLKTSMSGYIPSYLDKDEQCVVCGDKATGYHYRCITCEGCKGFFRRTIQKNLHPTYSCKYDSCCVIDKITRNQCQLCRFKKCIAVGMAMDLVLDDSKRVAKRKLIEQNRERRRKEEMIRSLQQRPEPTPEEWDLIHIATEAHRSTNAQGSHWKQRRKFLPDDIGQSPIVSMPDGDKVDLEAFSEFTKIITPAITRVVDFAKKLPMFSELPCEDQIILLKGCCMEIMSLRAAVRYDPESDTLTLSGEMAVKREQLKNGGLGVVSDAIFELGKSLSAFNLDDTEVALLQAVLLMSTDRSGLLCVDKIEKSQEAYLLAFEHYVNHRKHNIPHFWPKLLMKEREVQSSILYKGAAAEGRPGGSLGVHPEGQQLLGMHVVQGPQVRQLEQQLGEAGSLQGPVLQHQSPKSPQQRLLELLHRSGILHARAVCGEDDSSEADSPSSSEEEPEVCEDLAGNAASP
human RAR-related Orphan Receptor gamma (RORg), RORC (gene 6097), sequence (P51449 whole entry, looked up, the tested form may be a part): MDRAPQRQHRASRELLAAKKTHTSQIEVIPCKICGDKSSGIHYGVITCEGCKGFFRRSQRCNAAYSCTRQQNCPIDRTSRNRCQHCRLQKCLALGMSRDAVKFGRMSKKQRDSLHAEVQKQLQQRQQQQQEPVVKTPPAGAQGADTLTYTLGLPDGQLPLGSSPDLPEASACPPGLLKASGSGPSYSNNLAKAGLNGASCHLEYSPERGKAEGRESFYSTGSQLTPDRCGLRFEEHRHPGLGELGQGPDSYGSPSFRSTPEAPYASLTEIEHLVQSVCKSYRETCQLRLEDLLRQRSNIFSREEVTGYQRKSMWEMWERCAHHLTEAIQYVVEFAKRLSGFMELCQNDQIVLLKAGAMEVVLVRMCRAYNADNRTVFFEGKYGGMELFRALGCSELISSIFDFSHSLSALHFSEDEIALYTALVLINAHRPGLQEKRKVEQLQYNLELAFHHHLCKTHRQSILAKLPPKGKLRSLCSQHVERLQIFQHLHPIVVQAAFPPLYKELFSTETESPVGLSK
human Retinoic Acid Receptor gamma (RARg), RARG (gene 5916), sequence (P13631 whole entry, looked up, the tested form may be a part): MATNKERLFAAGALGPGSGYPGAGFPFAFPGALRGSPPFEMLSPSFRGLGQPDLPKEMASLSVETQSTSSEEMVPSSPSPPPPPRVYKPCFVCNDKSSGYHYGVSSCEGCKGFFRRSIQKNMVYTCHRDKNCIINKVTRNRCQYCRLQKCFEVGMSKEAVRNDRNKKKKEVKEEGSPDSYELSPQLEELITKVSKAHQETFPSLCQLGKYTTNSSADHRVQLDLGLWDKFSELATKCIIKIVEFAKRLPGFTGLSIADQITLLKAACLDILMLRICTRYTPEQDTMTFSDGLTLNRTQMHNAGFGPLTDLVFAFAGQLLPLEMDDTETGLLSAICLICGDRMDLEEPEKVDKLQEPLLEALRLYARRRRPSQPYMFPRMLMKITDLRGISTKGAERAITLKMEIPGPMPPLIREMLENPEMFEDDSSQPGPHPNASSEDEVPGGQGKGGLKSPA
human RAR-related Orphan Receptor beta (RORb), RORB (gene 6096), sequence (Q92753 whole entry, looked up, the tested form may be a part): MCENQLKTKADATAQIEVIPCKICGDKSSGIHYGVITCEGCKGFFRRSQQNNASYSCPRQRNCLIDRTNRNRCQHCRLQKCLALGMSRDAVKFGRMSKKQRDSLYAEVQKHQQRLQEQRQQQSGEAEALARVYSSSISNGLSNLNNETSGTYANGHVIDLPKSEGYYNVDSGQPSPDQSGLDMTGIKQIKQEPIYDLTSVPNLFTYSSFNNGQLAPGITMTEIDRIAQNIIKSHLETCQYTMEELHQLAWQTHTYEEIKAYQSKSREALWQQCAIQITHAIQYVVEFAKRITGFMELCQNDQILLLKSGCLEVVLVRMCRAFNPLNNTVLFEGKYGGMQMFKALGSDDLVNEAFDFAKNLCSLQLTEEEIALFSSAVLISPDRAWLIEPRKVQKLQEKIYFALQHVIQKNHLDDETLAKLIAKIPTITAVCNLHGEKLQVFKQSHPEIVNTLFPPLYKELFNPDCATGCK

`C=CC(C)(CCC=C(C)C)OC(=O)CC` (configuration not stated): the molecule was classed as inactive in assay [1], in [2], in assay [3], in [4], in assay [5] and in [6].

In the case of `N=C1N=C(N)c2ccccc21`, the AC50 in [1] was 173 µM (active); in [3], 47.5 µM (active). The molecule was called inactive in assay [2], in assay [4], in assay [5], in [6] and in assay [7].

For `CC(=N[Si](C)(C)C)O[Si](C)(C)C`, the molecule was called inactive in assay [1], in assay [8], in assay [9], in assay [4] and in [7].

With `CCO[Si](CCC#N)(OCC)OCC`, the molecule was classed as inactive in assay [1], in assay [2], in [3], in assay [4] and in assay [7].

Turning to `COC(=O)c1cccc(C(=O)OC)c1`, the outcome in assay [1], in [2], in [3], in [10], in assay [9] and in assay [4] was inactive. Moreover, the molecule was classed as inactive in assay [6].

Consider `CCOC(=O)COC(=O)c1ccccc1C(=O)OCC`, for which the call in assay [1] and in [2] was inactive.

`c1coc(CNc2ncnc3nc[nH]c23)c1`: the result in assay [1], in assay [8], in assay [2], in [4], in assay [5] and in [7] was inactive.

As for `C1=COCCC1`, the outcome in [1], in [11], in assay [3], in assay [9], in assay [4] and in [6] was inactive.

As to `C=C(C)C(=O)OCCC(C)OC(=O)C(=C)C` (configuration not stated), the molecule was classed as inactive in assay [1], in [3] and in [6]. Besides, the AC50 in assay [2] is 47 µM (active).

Take `CC(=O)OC(C)(C)C`: the call in [1], in [8], in assay [3], in assay [4], in assay [5] and in assay [6] was inactive. Besides, the result in [7] was inactive.

`O=S1(=O)CC=CC1`: the result in assay [1], in assay [8], in assay [9], in assay [4] and in [5] was inactive.

As for `CCOC(=O)C(=O)OCC`, the result in [1], in assay [8] and in [9] was inactive.

Take `CC(C)Cc1ccccc1`: the result in assay [8], in assay [11], in assay [12], in assay [3], in assay [9] and in assay [4] was inactive. The result in assay [5] and in assay [6] was inactive.

Regarding `CC(=O)c1ccc(O)cc1`, the molecule was classed as inactive in assay [8], in assay [2], in assay [3], in [9], in assay [4] and in assay [5]. Moreover, the call in assay [6] and in assay [7] was inactive.

As to `CNC(=C[N+](=O)[O-])NCCSCc1ccc(CN(C)C)o1`, the call in assay [8], in assay [11], in [3], in assay [10], in assay [4] and in assay [5] was inactive.

For `Nc1ccc(O)c(N)c1`, the molecule was called inactive in assay [1], in assay [2], in [3], in assay [6] and in assay [7].

`Cc1cccc(O)c1`: the call in assay [8], in [2], in assay [3], in assay [9] and in assay [4] was inactive.

Turning to `COc1cc(OC)c2ccc(=O)oc2c1`, the molecule was called inactive in assay [1], in assay [3], in [5], in assay [6] and in [7].

As to `NC(=O)NC(N)=O`, the outcome in assay [8], in assay [11], in assay [3], in [10], in assay [5] and in assay [6] was inactive.

For `CCCCCCOC(C)=O`, in assay [8], the molecule was called inactive.

In the case of `C1COCO1`, the molecule was classed as inactive in assay [1], in assay [2] and in assay [7].

Consider `O=Cc1ccccc1O`, for which the molecule was classed as inactive in [8], in assay [2], in [3], in [10], in assay [4] and in assay [5]. The result in [6] and in [7] was inactive.

On to `CC1=CCC(C(C)(C)O)CC1` (configuration not stated), for which the outcome in [1], in assay [3] and in [7] was inactive.

With `CC1COC(=O)O1` (configuration not stated), the molecule was called inactive in [1], in [2] and in [7].

For `O=S(=O)(O)c1cc(S(=O)(=O)O)c2c(N=Nc3ccccc3)c(O)ccc2c1`, the call in assay [1], in assay [3], in assay [9], in assay [5] and in [7] was inactive.

With `ClCCOCCOCCCl`, the call in [8], in assay [11], in assay [12], in assay [9], in assay [4] and in assay [5] was inactive. Also, the result in assay [6] and in assay [7] was inactive.
